L major viab – Leishmania major promastigote growth inhibition, primary screen | Leishmania major promastigotes, resazurin fluorescence viability | inhibition, % at 10 µM | 9% of 200,000 active | AID 1063, 2008; in the data active = inhibition above about 50%;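 note: promastigotes grown with compound for 44 hours at 28 °C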
ROMK primary – ROMK potassium channel modulators, primary screen, cell-based, thallium flux, MLSMR library. ATP-sensitive inward rectifier potassium channel 1 (Homo sapiens), P48048. Tet-inducible ROMK, thallium flux fluorescence; actives lie on both sides. 2% of 130,000 active. AID 1918, 2009. B-score at 10 µM;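 active = signal ratio slope over the read window, or its plate-corrected B-score, at least 3 SD from the plate mean, either direction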;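 note: B-score of the F/F0 ratio slope over 7 to 12 s after thallium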
Target sequence (P48048 whole entry, looked up): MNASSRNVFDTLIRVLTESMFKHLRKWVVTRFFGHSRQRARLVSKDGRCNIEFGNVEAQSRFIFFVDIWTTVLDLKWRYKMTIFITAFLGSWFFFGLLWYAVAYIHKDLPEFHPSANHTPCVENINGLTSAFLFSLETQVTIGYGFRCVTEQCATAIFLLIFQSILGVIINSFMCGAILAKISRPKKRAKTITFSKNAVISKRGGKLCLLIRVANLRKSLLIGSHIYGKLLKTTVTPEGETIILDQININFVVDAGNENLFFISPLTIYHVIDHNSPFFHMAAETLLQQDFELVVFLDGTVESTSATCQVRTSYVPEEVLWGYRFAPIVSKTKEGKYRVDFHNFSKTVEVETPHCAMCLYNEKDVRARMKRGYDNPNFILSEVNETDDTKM
p97 inhibitor – inhibitors of human p97 ATPase, primary screen, biochemical | Transitional endoplasmic reticulum ATPase (Homo sapiens), P55072 | recombinant p97 ATPase, Kinase-Glo ATP luminescence, 3 h | inhibition, % at 8 µM | 0.42% of 220,000 active | AID 1481, 2009; in the data active = inhibition above about 15%;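 note: 0% = DMSO vehicle and 100% = wells lacking enzyme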
PTEN del growth – growth suppression of PTEN-null HCT116, primary screen, cell-based, CellTiter-Glo | HCT116 PTEN-null viability, 60 h; hits give low values | viability, % at 10 µM | 1.2% of 140,000 active;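 active = viability at or below a set limit, 4 SD under the median of all tested compounds, cut at about 3.7% in these data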;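 note: PTEN knockout HCT116 line with beta catenin targeted HCT116 as companion control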
HCT116 bCat-KO – primary screen for growth suppressors in beta-catenin knockout HCT116 cells (colon tumor, human); AID 818, 2007; HCT116 beta-catenin knockout viability, CellTiter-Glo, 60 h; hits give low values; viability, % at 10 µM; 1.5% of 140,000 active;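 active = viability at or under a set limit, the compound median less 4 SD, cut at about 6% in these data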;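 note: 0% = Hyamine 1622 control at 20 µM and 100% = untreated cell control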
INS promoter inh – inhibitors of insulin promoter-driven GFP, primary screen, imaging, TRM-6 cells (human fetal islet line), eGFP reporter, cell count; reporter expression induced with tamoxifen; inhibition, % at 2 µM; 0.9% of 130,000 active;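 active = inhibition above the mean plus 3 SD, with well images judged a real hit on visual review, cut at about 60% in these data, passing the limit was not always enough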
The depositor's hits bear a star; i = inactive; . = no result shown. Shown are actives, neighbours in structure and some others; about 10% of the full set was active somewhere.

SMILES	L major viab	ROMK primary	p97 inhibitor	PTEN del growth	HCT116 bCat-KO	INS promoter inh
CC1(C)C(CSc2nc3ccccc3[nH]2)C1(Cl)Cl (stereo unspecified)	74*	-0.5	0	.	.	.
COc1ccc(Nc2nc(N3CCCC3)c3ccccc3n2)cc1	100*	-2.2	8	1.9*	1.7*	7
Cc1ccc(-n2c3c(c(=O)[nH]c2=O)C(NS(=O)(=O)c2ccc(Cl)cc2)(C(F)(F)F)C(=O)N3)cc1 (stereo unspecified)	-6	.	-1	86	86	.
O=C(CN1CCOc2ccccc21)NCc1ccc(Cl)cc1	-4	-0.7	5	90	93	15
O=C(N/N=C/c1ccncc1)C12CC3CC(CC(C3)C1)C2	0	-0.081	7	.	.	-33
Cc1ccc(S(=O)(=O)NCc2ccc(C(=O)N3CCN(Cc4ccccc4)CC3)cc2)cc1	77*	-1.8	-2	62	63	-4
N#Cc1c(-c2ccccc2)cc(-c2ccccc2)nc1SCc1nnc(-c2ccccc2)o1	60*	.	1	80	86	-25
O=C(COC(=O)Cn1nnc2ccccc21)Nc1ccccc1Br	-6	.	6	97	91	.
Cc1nc2c(=O)n(C)c(=O)n(C)c2nc1Cl	100*	.	1	4	3.6*	18
CCc1ccccc1NC(=S)N(Cc1ccc(OC)cc1)CC1CCC(C(=O)O)CC1 (stereo unspecified)	-9	-1	1	.	.	.
CC1(C)Cc2c(c(N3CCCC3)nc3sc4c(N5CCN(CCO)CC5)ncnc4c23)CO1	74*	.	-13	16	15	.
CCN(CC)C(=O)CSc1nc2cc3c(cc2c(=O)n1CCCCCC(=O)NCc1ccc(OC)cc1)OCO3	3	-0.6	-3	.	.	36
O=c1c2ccccc2[nH]c(=S)n1Cc1ccc2c(c1)OCO2	3	1.1	-4	.	.	.
Cc1ccc(C(=O)COC(=O)c2ccc3c(c2)C(=O)N(c2cccc4ncccc24)C3=O)cc1	76*	-0.73	-1	99	98	17
COc1ccc(Br)c2oc(S)cc(=O)c12	-4	-0.24	9	91	94	71*
Nc1c(C(=O)NCc2ccco2)c2nc3ccccc3nc2n1CCc1ccc(F)cc1	99*	-0.0084	3	26	28	-11
O=C(CN1C(=O)C2C3c4ccccc4C(c4ccccc43)C2C1=O)Nc1ccccc1C(=O)O (stereo unspecified)	-13	0.22	2	98	98	.
O=C(NCCc1nc2ccccc2[nH]1)c1cc([N+](=O)[O-])cc([N+](=O)[O-])c1	98*	.	3	76	87	.
O=C(N/N=C/c1ccccc1Cl)c1n[nH]c2c1CCCC2	89*	.	-4	52	51	-22
CCCCNC(=O)C(=O)NCCCn1ccnc1	-5	0.43	1	.	.	.
COc1cc(/C=C/C(=O)c2ccc(C)c([N+](=O)[O-])c2)cc(OC)c1O	79*	.	4	3.0*	2.4*	.
Cc1cc(C)c2c(N)c(C(=O)NCC3CCCCC3)sc2n1	77*	-0.38	-5	96	93	-28
COc1ccc(-c2nc3ccccc3s2)cc1O	-6	-0.064	-2	79	79	86*
C=CCNc1cnn(CC(C)=O)c(=O)c1Br	-1	.	4	101	96	-6
Cc1ccc(OCCN2CCCCCC2)c(C)c1	96*	.	8	77	86	-58
SMILES	L major viab	ROMK primary	p97 inhibitor	PTEN del growth	HCT116 bCat-KO	INS promoter inh
Cc1c(Cl)cccc1N=Cc1ccc([N+](=O)[O-])s1	101*	.	1	32	9	.
CCC(C)(C)C1CCc2nc3ccccc3c(C(=O)OC(C)C(=O)Nc3c(C)n(C)n(-c4ccccc4)c3=O)c2C1 (stereo unspecified)	84*	.	5	24	31	38
O=C(NCc1ccccn1)c1c(O)c2cccc3c2n(c1=O)CC3	-4	0.0026	-4	0.6*	0.9*	17
CCC(C)NC(=O)CSc1nc2ccccc2c(=O)n1Cc1ccc(OC)cc1 (stereo unspecified)	55*	.	-7	91	81	-43
CC(=O)N/C(=C/c1ccc([N+](=O)[O-])cc1)C(=O)O	-6	.	5	.	.	.
COc1ccc(NC(=O)Nc2nc3ccccc3s2)cc1	.	.	0	.	.	.
CC1CCCCC1n1c(-c2cccnc2)n[nH]c1=S (stereo unspecified)	-5	0.34	8	.	.	.
Nc1nc(NCc2ccccc2)nc(NCc2ccccc2)c1[N+](=O)[O-]	18	.	3	79	85	-36
COc1cc2cc(CN(CCc3cccc(C)c3)C(=S)NCCCN3CCOCC3)c(=O)[nH]c2cc1OC	4	-0.03	-9	.	.	-43
Cc1cccc(NNC(=O)c2c(F)cccc2Cl)c1	.	.	6	.	.	.
Cc1c(CCOC(=O)C23CC4CC(CC(C)(C4)C2)C3)sc[n+]1Cc1ccccc1	100*	0.083	0	5	2.9*	.
Cc1cccc(-n2nc(C(=O)c3ccco3)cc(-c3nc4ccccc4[nH]3)c2=N)c1	100*	-0.19	3	55	60	30
CC1=C(CCN2CCN(C3CCCC3)C(CCO)C2)C(C)(C)CCC1 (stereo unspecified)	83*	-2.7	0	.	.	.
O=C(CCc1ccccc1)Nc1ccc2ccccc2n1	2	0.46	1	.	.	-82
CN(C)c1ccnc(N(Cc2ccccc2)Cc2ccccc2)c1C#N	98*	-0.1	-1	85	74	17
CCOC(=O)c1oc2nc(CC(C)C)c3c(c2c1N)CCCC3	.	.	3	.	.	.
O=C(NCc1cccs1)C1CC(c2ccccc2O)=NO1 (stereo unspecified)	-3	.	3	112	78	i
CN(CCO)c1nc(N)c2c(N)nc3c(c2c1C#N)CC(=O)N3Cc1cccs1	16	-0.78	3	.	.	.
CCCn1c(N)nc2ccccc21	20	.	6	104	107	-14
CCc1ccc(C(=O)c2cnc3ccc(OC)cc3c2N2CCN(CC)CC2)cc1	69*	-0.011	0	.	.	.
CNc1cc(C)nc(N2CCOCC2)n1	.	.	-8	.	.	.
